# Compound activity: PubChem, National Center for Advancing Translational Sciences (NCATS)
# Shown are actives, neighbours in structure and some others; about 7.3% of the full set was active somewhere.
# FLuc modulator: inhibits or activates purified firefly luciferase, miR-21 counter-screen. actives 6.9% (n = 360,000). Potency, µM (doses to about 57.5 µM), for the others: at the top dose activity change, negative = inhibition, most hits filed as inhibitors. purified FLuc, Km substrates, luminescence inhibition. P08659;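 further: plate controls were vehicle for no effect and reference inhibitor for full effect; nearly all actives have a fitted effect of over 55% in size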
# Target sequence (P08659 whole entry, looked up): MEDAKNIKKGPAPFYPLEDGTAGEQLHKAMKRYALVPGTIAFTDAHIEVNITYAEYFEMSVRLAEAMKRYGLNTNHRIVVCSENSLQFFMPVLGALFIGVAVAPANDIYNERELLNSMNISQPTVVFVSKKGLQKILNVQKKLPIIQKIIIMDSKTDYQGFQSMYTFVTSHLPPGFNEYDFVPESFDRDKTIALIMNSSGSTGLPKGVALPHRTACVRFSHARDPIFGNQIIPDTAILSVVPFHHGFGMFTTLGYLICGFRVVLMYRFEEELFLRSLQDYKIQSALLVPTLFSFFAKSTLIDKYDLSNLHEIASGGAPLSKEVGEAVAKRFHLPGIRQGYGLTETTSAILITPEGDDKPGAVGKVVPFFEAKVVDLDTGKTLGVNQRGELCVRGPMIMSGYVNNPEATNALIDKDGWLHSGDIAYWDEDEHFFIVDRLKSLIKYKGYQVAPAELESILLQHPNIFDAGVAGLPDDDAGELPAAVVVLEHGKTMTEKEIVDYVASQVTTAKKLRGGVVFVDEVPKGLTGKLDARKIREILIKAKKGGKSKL
#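 Biochemical qHTS of compounds, final roughly 60 µM downward over six points, against 10 nM purified firefly luciferase using Km concentrations of substrates (10 uM D-luciferin, 10 uM ATP) in Tris acetate pH 7.5 buffer; luminescence output.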
# SMN2 splice enh: SMN2 splice variant enhancement; HEK293 SMN2-luciferase splicing reporter, luminescence, 30-36 h; Potency, µM (doses to about 46.1 µM), without a hit: at the highest dose activity change, positive = activation, usual class: activators; actives 2.8% (n = 210,000); further: % of control where 0% means no effect; nearly all actives have a fitted effect of over 55% in size
#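 HEK293 cells carry an SMN2 minigene-luciferase reporter in which exon 7 inclusion puts luciferase in frame. Cells were seeded at 2000 cells/well, attached for 10-12 hours, then exposed to compounds for 30-36 hours at 37C before ONE-Glo luminescence.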
# Rab9 prom act: Rab9 promoter activation | Huh7 Rab9 promoter-luciferase reporter, luminescence, 24 h | AID 485297 | actives 2.8% (n = 320,000) | Potency, µM (highest dose often 9.22 µM), for inactives: top-dose activation, negative = inhibition, hits mostly activators; further: % of control where 0% means no effect; nearly all actives have a fitted effect of over 60% in size
#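 Huh7 cells stably carrying Rab9 promoter–luciferase reporter, plated 1500 cells/well, compound added after 2 h and incubated 24 h at 37 °C; luciferase luminescence then read after 10 min with detection reagent.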
# KinaseGlo FLuc: blocks Kinase-Glo luciferase, a counter-screen artifact. Kinase-Glo luciferase, ATP luminescence, 8 min. actives 0.28% (n = 200,000). Q27757. AID 1379. Potency, µM (top dose mostly 38.3 µM), inactives show at the highest dose activity change, negative = inhibition, most hits filed as inhibitors; further: on the % scale 0 is the no-effect control and ±100 the full control effect; nearly all actives have a fitted effect of over 60% in size
#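 Substrate mix (final 50 mM imidazole pH 7.2, 50 mM KCl, 7 mM MgCl2, 10 uM ATP, 0.01% Tween 20, 0.05% BSA) plus pin-tool compound, then Kinase-Glo detection mix; 8 min ambient, luminescence read.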
# NPC1 prom act: NPC1 promoter activation. Huh7 NPC1 promoter luciferase reporter, 24 h. Potency, µM (top dose mostly 9.22 µM), for inactives: top-dose activation, actives largely listed as activators. actives 2.4% (n = 320,000). AID 485313; further: % of control where 0% means no effect; nearly all actives have a fitted effect of over 60% in size
#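 Readout is luciferase luminescence, reflecting NPC1 promoter activation in stably transfected Huh7 cells after 24 h compound exposure at 37 °C in reduced-serum medium with 10% FBS.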
# ELG1 genotoxic: inducers of genotoxicity in HEK293T ELG1-luciferase cells. AID 504466. HEK293T ELG1-luciferase reporter, luminescence, 16 h. Potency, µM (series often up to 46 µM), without a hit: at the top dose activity change, positive = activation, most hits filed as activators. actives 1.3% (n = 330,000); further: % of control where 0% means no effect; nearly all actives have a fitted effect of over 60% in size
#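 Screening used a luciferase reporter fused to human ELG1 in HEK293T cells. Luminescence was read on a CCD plate imager after 16 hr exposure and 30 min ONE-Glo incubation.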
# Active calls of the source: *; ? = inconclusive; nt = no result given; [ ] = remark or other dose. The call rests on the fitted dose curve; in most records, active means well fitted curve in the direction sought with a large enough effect; inconclusive means small, poorly fitted or top-dose-only effect, or another doubt; inactive means no such curve, though single readings can be large; an effect the other way counts as inactive or inconclusive. Potency means the concentration at half of the fitted maximal effect.
SMILES,FLuc modulator,SMN2 splice enh,Rab9 prom act,KinaseGlo FLuc,NPC1 prom act,ELG1 genotoxic
COc1ccccc1-c1nc(S(=O)(=O)c2ccccc2)c(N2CCC(C)CC2)o1,5%,5%,nt,nt,nt,nt
Cc1ccccc1Nc1nc(N)nc(CSc2ccc(F)cc2)n1,11µM*,nt,3.2µM*,nt,2.5µM*,8.2µM*
Cc1c(C(=O)NCc2cccnc2)sc2nc(-c3ccc(F)cc3)cn12,19µM*,-78%,16%,-3%,25%,?
O=C(Nc1cccnc1)c1ccc(-c2ccccc2)cc1,2.4µM*,-2%,?,-4%,?,?
Cc1ccc(C(=O)Nc2nc(C(C)(C)C)cs2)s1,5.4µM*,-5%,3.2µM*,15%,?,4.6µM*
Cc1ccc(Cn2nc(-c3ccccc3)nc2-c2ccccc2)cc1,15µM*,?,3.5µM*,-25%,?,?
Cc1ccc2nc(=O)c(NNc3ccccc3)cnc2c1,?,18µM*,?,2%,?,?
COc1ccc(-c2cc(-c3ccc(OC)cc3)nc(-c3ccc4c(c3)NC(=O)CO4)c2)cc1,-19%,16%,-6%,-3%,5%,4%
CCc1ccc(C2=NN(C(=O)OC)C(O)(C(F)(F)F)C2)cc1 (centres undefined),2.7µM*,-2%,0.63µM*,-11%,0.45µM*,?
CCOc1ccc(NC(=O)Cn2c(=O)n(-c3ccccc3)c(=O)c3ccc(C(=O)NCc4ccc5c(c4)OCO5)cc32)cc1,-3%,14%,nt,nt,nt,nt
COc1cccc(-n2c(SCC(=O)Nc3cc(C)ccc3C)nc3c(oc4ccccc43)c2=O)c1,0%,-7%,nt,nt,nt,nt
CCCCc1nnc(NC(=O)CC(=O)Nc2ccccc2C(=O)O)s1,17µM*,-13%,-1%,0%,10%,2%
Cc1ccc(-c2csc3ncnc(N4CCc5ccccc5C4)c23)cc1,-1%,-11%,2%,2%,0%,-11%
Cc1cc(C(F)(F)F)n2ncc(-c3cccc(Br)c3)c2n1,4%,8%,9%,2%,12%,-3%
C=CCN=C1NN=C(c2cc(C)n(CCOC)c2C)CS1,0.38µM*,-73%,-21%,-28%,-16%,-8%
Cc1ccc(O)c(CNc2cccc(C)n2)c1,-23%,nt,4%,nt,2%,1%
CCOC(=O)CNC(=O)c1ccc(OCC(F)(F)F)cc1,?,13µM*,2µM*,?,?,11%
Cc1cc(=O)oc(C)c1C(=O)OCC(=O)c1ccc2ccccc2c1,3.4µM*,-21%,12%,-4%,15%,1%
Cc1cc(N)c2cc(OCCOc3ccc4nc(C)cc(N)c4c3)ccc2n1,nt,-9%[9.22 µM],nt,-3%[7.66 µM],nt,nt
COC(=O)c1ccc2c(c1)C(C)(C)C(/C=C/c1ccccc1O)=[N+]2C,15µM*,-93%,-45%,4.5µM*,-42%,?
CCOC(=O)C1CCN(C(=O)CN2c3ccc(C(C)C)cc3-c3ccccc3S2(=O)=O)CC1,-14%,nt,nt,nt,nt,nt
N/C(=N\NC(=O)c1ccc(F)cc1)c1cc2ccccc2oc1=O,-7%,2%,-1%,0%,5%,2%
CCOC(=O)c1cc(-c2ccc(OC(F)F)cc2)nc2c1c(=O)[nH]c(=O)n2C,0%,0%,-4%,-2%,-3%,6%
O=C(CSc1ncccn1)c1ccccc1Br,?,13µM*,3%,2%,1%,17%
COc1cc(NC(=O)/C=C/c2ccccc2[N+](=O)[O-])cc(OC)c1,21µM*,?,25%,-4%,17%,0%
SMILES,FLuc modulator,SMN2 splice enh,Rab9 prom act,KinaseGlo FLuc,NPC1 prom act,ELG1 genotoxic
O=C(Nc1ccc(O)c(-c2nc3ccccc3s2)c1)c1cccs1,?,15%,-1%,0%,8%,3%
c1ccc(-c2nn3c(Cn4nnc5ccccc54)nnc3s2)cc1,-14%,6%,0%,0%,0%,11%
C=CC(=O)c1ccc(CCCCCC)cc1,nt,nt,-7%[46.1 µM],nt,-4%[46.1 µM],nt
COc1ccc(OC)c(NC(=O)c2cc3ccccc3o2)c1,-15%,nt,0%,0%,15%,?
CC1(C(=O)OCC(=O)c2c[nH]c3ccccc23)CC1(Cl)Cl (centres undefined),6.7µM*,?,3.2µM*,-3%,4µM*,?
CCc1ccc(/C=N/NC(=O)c2ccccn2)cc1,0.48µM*,nt,0.13µM*,nt,0.45µM*,?
COc1ccc2c(c1)C1=NN(/C(C)=C\C(C)=O)C(c3ccccc3)C1CC2 (centres undefined),19µM*,-5%,18%,-4%,12%,16%
